Experimental data published in PubChem BioAssay (NCI).
The panel holds about 83,000 compounds, 20% with a hit somewhere; the sample as a whole holds those more often.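 48-hour exposure, single concentration, 96-well plates; percent growth endpoint where 0 means no net growth. Active: below 10.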 Unmarked numbers belong to inactive results. Active and inactive are the calls of the source.

How the values were obtained:
Test in all cases: NCI-60 one-dose screen, 48 h (100 = growth as untreated, 0 = no growth, -100 = all killed)
Details in all cases: 10 µM unless noted
DU-145 prostate = system: DU-145 prostate
K-562 leukemia = system: K-562 leukemia
MALME-3M melanoma = system: MALME-3M melanoma
MDA-MB-231 breast = system: MDA-MB-231 breast
RXF 393 renal = system: RXF 393 renal
SF-268 CNS = system: SF-268 CNS
SF-295 CNS = system: SF-295 CNS
SF-539 CNS = system: SF-539 CNS
M14 melanoma = system: M14 melanoma
HCT-15 colon = system: HCT-15 colon
HT29 colon = system: HT29 colon
SNB-75 CNS = system: SNB-75 CNS
SNB-19 CNS = system: SNB-19 CNS
PC-3 prostate = system: PC-3 prostate
SK-MEL-5 melanoma = system: SK-MEL-5 melanoma
UACC-62 melanoma = system: UACC-62 melanoma
LOX IMVI melanoma = system: LOX IMVI melanoma
SK-MEL-28 melanoma = system: SK-MEL-28 melanoma
UACC-257 melanoma = system: UACC-257 melanoma
U251 CNS = system: U251 CNS

Row | Structure (SMILES) | growth (DU-145 prostate) | growth (K-562 leukemia) | growth (MALME-3M melanoma) | growth (MDA-MB-231 breast) | growth (RXF 393 renal) | growth (SF-268 CNS) | growth (SF-295 CNS) | growth (SF-539 CNS) | growth (M14 melanoma) | growth (HCT-15 colon) | growth (HT29 colon) | growth (SNB-75 CNS) | growth (SNB-19 CNS) | growth (PC-3 prostate) | growth (SK-MEL-5 melanoma) | growth (UACC-62 melanoma) | growth (LOX IMVI melanoma) | growth (SK-MEL-28 melanoma) | growth (UACC-257 melanoma) | growth (U251 CNS)
1 | CC(NNC(=S)N1CCCCCC1)c1ccc2ccccc2n1 (stereo not drawn) | 36.2% | 18.2% | 29.1% | 41.6% | 58.3% | 39.7% | -10.9% (active) | 18.6% | 21% | 30.8% | 35.9% | 71.4% | 44.1% | 34.6% | 30.9% | 11.3% | 29.6% | 54.7% | – | –
2 | O=C1/C(=C/c2ccc(F)cc2)Cc2ccccc21 | 104% | 110% | 107% | 107% | 99.6% | 110% | 90.8% | 107% | 103% | – | 91% | 83.4% | 92.3% | 97.8% | 99.9% | 95.1% | 103% | 105% | – | –
3 | COc1ccc2[nH]c(=O)c(CNc3ccc(Nc4nccc(-c5ccc(Cl)cc5)n4)cc3)cc2c1 | 84.8% | 68.6% | 97.7% | 84.9% | 101% | 71.9% | 110% | 104% | 111% | 74.3% | 76% | 106% | 95.4% | 71.4% | 95.6% | 96.7% | 97.1% | 112% | – | –
4 | N#Cc1ncc(-c2ccc(C(F)(F)F)cc2)c(NC2CCCCCC2)n1 | 60.5% | 13.6% | -49.2% (active) | 56.3% | 36.6% | 39.3% | -29.5% (active) | 74.4% | 22.4% | 57.1% | 19.1% | 49.7% | 35.2% | 4.57% (active) | -6.45% (active) | 13.2% | 32.5% | 36.5% | – | –
5 | COc1c(Br)cc(C(c2cc(Br)c(OC)c(Br)c2)c2ccccc2C(=O)O)cc1Br | 111% | 89.6% | 91.3% | 102% | 107% | 98.8% | 96% | 92.2% | 95.4% | 115% | 100% | 76.7% | 95.9% | 89.9% | 100% | 97.9% | 96.6% | 112% | – | –
6 | O=[N+]([O-])c1ccc2[nH]cc(-c3c4ccccc4cc4[nH]c5ccc([N+](=O)[O-])cc5c34)c2c1 | 36.6% | 9.96% (active) | 26.5% | 45.6% | -2.62% (active) | 33.9% | 22.5% | 44% | -3.7% (active) | – | 13.4% | 16.6% | 47.6% | 17.2% | 23.2% | 28.6% | 21.3% | 28.1% | – | –
7 | COc1ccc(/C=C2\CCc3ccccc3C2=O)cc1 | 98.2% | 20.7% | 86.1% | 87.3% | 103% | 100% | 32.5% | 105% | 99.2% | 91.3% | 80.4% | 69.3% | – | 82.1% | 99.3% | 83% | 77.2% | 84.9% | – | –
8 | O=[N+]([O-])c1ccc(NS(=O)(=O)c2ccc(Cl)c(Cl)c2)cc1 | 94% | 66.3% | 88% | 76% | 93.2% | 97% | 50.3% | 82.6% | 79% | 88.7% | 102% | 86.7% | 70.1% | 66.5% | 40.2% | 38.8% | 93.3% | 78.4% | – | –
9 | CCCCOP(=O)(OCCCC)C(C(=O)OCC)C(CC(=O)OCC)C(=O)OCC (stereo not drawn) | 122% | 109% | 125% | 100% | 93.4% | 109% | 101% | 91.4% | 114% | 86.4% | – | 59.9% | 100% | 88.6% | 109% | 105% | 109% | 104% | – | –
10 | O=C(N/N=C/c1cccc(O)c1O)c1ccccc1 | 33% | 15.6% | 20.4% | 30.6% | 29.7% | 18.4% | -1.63% (active) | 6.6% (active) | 15% | 22.7% | 26.4% | 41% | 35.7% | 28.9% | 0.968% (active) | -9.23% (active) | 7.69% (active) | 30.5% | – | –
11 | CC(=O)c1nn(-c2ccccc2)c(=Nc2ccccc2)cc1C | 107% | 97.3% | 120% | 90.2% | 102% | 114% | 86.9% | 107% | 120% | 93.9% | 95.5% | 76.2% | 92.4% | 80.3% | 98.9% | 94.8% | 98.4% | 109% | – | –
12 | CCCCCCCCCCCCCCCCCC1=NC(C)(CO)CO1 (stereo not drawn) | 102% | 80.7% | 91.5% | 88.8% | 102% | 98.6% | 88.5% | 97.7% | 95.8% | 92.4% | 92.8% | 120% | 101% | 73.4% | 97.1% | 86.7% | 98% | 109% | – | –
13 | Cc1ncc(C(=O)Nc2ccc(CN3CCN(C)CC3)c(C(F)(F)F)c2)cc1C#Cc1cncc2ncccc12 | 66.9% | -10.7% (active) | 0.477% (active) | 21.3% | 36.7% | 57.7% | 82.6% | 67% | 5.36% (active) | 48.4% | 32.4% | 74.4% | 107% | 90.6% | 37.5% | 40.7% | 10.8% | 16.3% | – | –
14 | COc1cc(OC)c2c(c1Cl)O[C@]1(C2=O)C(OCc2ccccc2)=CC(=O)C[C@H]1C | 14.7% | 2.98% (active) | -42.4% (active) | 12.9% | 0.23% (active) | 21.3% | -58% (active) | -16.4% (active) | 2.91% (active) | 15.7% | 7.63% (active) | 24.2% | 36.2% | 6.5% (active) | -75% (active) | 6.94% (active) | 17.9% | 16.4% | – | –
15 | COc1cc(C(=O)c2cc3c(cc2C)OCO3)cc(OC)c1OC | 21.5% | 13.7% | 50.4% | 23.3% | 42.9% | 43.1% | -50.4% (active) | 6.27% (active) | 22.5% | 19.6% | 3.84% (active) | 22.7% | 50.7% | 18.1% | 0.803% (active) | 32.7% | 19.7% | 46.6% | – | –
16 | COc1cc2c(cc1OC)C(CC1(O)CCCCC1)N(S(=O)(=O)c1ccc(C)cc1)CC2 (stereo not drawn) | 32.3% [100 µM] | 10.8% [100 µM] | 18.9% [100 µM] | 40.8% [100 µM] | 48.9% [100 µM] | 26.3% [100 µM] | 3.6% [100 µM] (active) | – | 13% [100 µM] | 22.7% [100 µM] | 21.1% [100 µM] | 40.8% [100 µM] | 48.9% [100 µM] | 2.56% [100 µM] (active) | 18.7% [100 µM] | 27.4% [100 µM] | 29.3% [100 µM] | 55% [100 µM] | 22.4% [100 µM] | 34.1% [100 µM]
17 | COc1cccc(/C=C2\Cc3ccccc3C2=O)c1 | 104% | 93.8% | 97% | 104% | 103% | 109% | 94.6% | 101% | 109% | 100% | 100% | 104% | 94.2% | 87.5% | 100% | 98.9% | 99.5% | 113% | – | –
